Source: PubChem BioAssay
Dicer inh – inhibitors of Dicer pre-microRNA processing, primary screen, biochemical, cat-ELCCA, chemiluminescence. Endoribonuclease Dicer (Homo sapiens), Q9UPY3. cat-ELCCA pre-miR-21 Dicer processing; stronger effect = higher value. z-score at 25 µM. actives 6% (n = 47,000); in the data active = z-score above about 3, passing the limit was not always enough;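 also: plate controls were vehicle for no effect and no enzyme for full effect; higher signal means more uncleaved substrate so more Dicer inhibition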
Target sequence (Q9UPY3 whole entry, looked up): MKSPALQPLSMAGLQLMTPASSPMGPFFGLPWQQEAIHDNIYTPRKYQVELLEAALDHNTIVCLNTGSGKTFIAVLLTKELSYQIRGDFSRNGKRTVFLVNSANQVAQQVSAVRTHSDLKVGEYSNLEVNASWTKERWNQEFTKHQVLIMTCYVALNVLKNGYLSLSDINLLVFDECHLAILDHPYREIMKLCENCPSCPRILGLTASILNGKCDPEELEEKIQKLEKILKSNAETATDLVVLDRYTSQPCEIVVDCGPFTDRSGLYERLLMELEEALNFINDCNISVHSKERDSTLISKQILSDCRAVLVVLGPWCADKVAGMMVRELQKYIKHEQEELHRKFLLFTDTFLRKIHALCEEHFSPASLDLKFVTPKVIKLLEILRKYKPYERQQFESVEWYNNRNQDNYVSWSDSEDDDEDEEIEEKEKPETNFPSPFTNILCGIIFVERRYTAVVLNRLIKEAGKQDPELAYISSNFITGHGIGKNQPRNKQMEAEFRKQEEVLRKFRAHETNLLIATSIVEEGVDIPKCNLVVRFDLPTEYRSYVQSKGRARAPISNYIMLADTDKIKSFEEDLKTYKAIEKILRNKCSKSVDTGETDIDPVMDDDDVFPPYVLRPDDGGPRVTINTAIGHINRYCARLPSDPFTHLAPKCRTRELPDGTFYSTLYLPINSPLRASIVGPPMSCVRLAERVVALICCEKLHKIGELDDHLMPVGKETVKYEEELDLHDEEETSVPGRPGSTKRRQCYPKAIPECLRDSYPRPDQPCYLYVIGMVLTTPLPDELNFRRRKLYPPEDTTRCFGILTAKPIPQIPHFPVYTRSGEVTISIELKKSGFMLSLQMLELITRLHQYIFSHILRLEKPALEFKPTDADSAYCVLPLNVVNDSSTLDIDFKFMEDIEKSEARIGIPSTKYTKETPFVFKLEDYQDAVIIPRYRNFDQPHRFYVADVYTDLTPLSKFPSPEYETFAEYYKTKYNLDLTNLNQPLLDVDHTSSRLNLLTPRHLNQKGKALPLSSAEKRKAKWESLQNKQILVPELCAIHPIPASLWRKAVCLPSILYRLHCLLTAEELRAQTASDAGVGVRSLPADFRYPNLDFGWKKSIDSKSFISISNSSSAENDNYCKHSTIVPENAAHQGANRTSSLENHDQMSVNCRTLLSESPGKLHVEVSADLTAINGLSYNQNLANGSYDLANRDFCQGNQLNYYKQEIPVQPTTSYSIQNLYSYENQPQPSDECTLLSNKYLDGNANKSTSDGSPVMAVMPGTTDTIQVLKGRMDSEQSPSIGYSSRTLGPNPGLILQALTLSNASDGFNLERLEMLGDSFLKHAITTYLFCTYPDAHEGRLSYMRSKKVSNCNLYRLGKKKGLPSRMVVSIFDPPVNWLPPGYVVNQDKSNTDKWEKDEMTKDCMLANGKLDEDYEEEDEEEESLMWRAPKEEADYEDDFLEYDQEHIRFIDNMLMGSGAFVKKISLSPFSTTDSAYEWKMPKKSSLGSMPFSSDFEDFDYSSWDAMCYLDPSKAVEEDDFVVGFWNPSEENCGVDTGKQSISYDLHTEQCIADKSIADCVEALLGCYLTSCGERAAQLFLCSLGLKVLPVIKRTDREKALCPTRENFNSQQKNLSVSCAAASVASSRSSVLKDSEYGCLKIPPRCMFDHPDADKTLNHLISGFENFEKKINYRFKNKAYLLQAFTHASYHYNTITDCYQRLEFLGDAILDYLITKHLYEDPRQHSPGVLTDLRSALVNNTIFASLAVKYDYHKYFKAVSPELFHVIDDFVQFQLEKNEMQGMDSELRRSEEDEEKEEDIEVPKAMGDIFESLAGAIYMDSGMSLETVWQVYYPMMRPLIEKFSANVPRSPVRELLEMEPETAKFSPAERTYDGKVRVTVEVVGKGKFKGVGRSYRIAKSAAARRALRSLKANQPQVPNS
Starred values were filed as active, the others as inactive. The sample as a whole holds a higher share of hits than the screen did.

CCOC(=O)c1c(N)n(-c2ccccc2OC)c2nc3ccccc3nc12 was read as Dicer inh 0.89.
`Cc1ccc(-c2nnc3c4ccccc4c(C)nn23)cc1S(=O)(=O)N1CCCCC1` gave Dicer inh 1.4.
NS(=O)(=O)c1ccc(CCn2c(-c3ccccc3)nc(=S)c3c2CCCC3)cc1 was read as Dicer inh 1.4.
Screening O=C(O)c1cc(C(F)(F)F)cc(C(F)(F)F)c1 returned Dicer inh -0.58.
O=C(CSc1nc2ccccc2c(=O)n1Cc1ccco1)c1ccccc1 was read as Dicer inh -1.3.
Cc1nc(C)c(-c2csc(Nc3ccc(O)cc3)n2)s1 was read as Dicer inh 6.1*.
For COc1ccc(OCc2nnc3n2N=C(c2ccc(Br)cc2)CS3)cc1 the results were Dicer inh 3*.
O=S(=O)(Cc1ccccc1)C1CCCCC1O (configuration not stated) was read as Dicer inh 3.1*.
`Cn1c(=O)c2c(nc(N3CCCCC3)n2Cc2ccc(Cl)cc2)n(C)c1=O` gave Dicer inh 0.07.
`CC(=O)c1cc(F)c(Cl)cc1Cl` gave Dicer inh 1.
c1nc(NCCCN2CCOCC2)c2sccc2n1 was read as Dicer inh -0.1.
For Cn1cnc([N+](=O)[O-])c1NCc1ccc2c(c1)OCO2 the results were Dicer inh -2.1.
Cn1c(CNc2nc3ccccc3n2CCN2CCCCC2)nc2ccccc21 was read as Dicer inh -0.42.
For O=C(O)CCCCC(=O)c1ccccc1 the results were Dicer inh 0.54.
O=S(=O)(NC1CCN(Cc2ccccc2)CC1)c1cccs1 was read as Dicer inh 10.
For Cn1c(=O)c2c(nc(SCc3cc4c(cc3Cl)OCO4)n2C)n(C)c1=O the results were Dicer inh 0.59.
For O=C(Nc1ccc(OCc2ccccc2)cc1)Nc1cc(-c2cccs2)nn1-c1ccc(F)cc1 the results were Dicer inh -1.6.
CCOc1ccc(C2CC(=O)C3=C(C2)NC(C)=C(C(=O)OC)C3c2cccs2)cc1OC (configuration not stated) was read as Dicer inh -5.4.
For CC(C)(C)c1cc(-c2nc(-c3ccccn3)no2)n(Cc2ccccc2)n1 the results were Dicer inh -1.6.
COc1ccc(C(=O)/C=C/Nc2ccc(Cl)cc2Cl)cc1 was read as Dicer inh -0.73.
For Cc1nc2c(C)cccc2c2c1CCN2c1ccc(Cl)cc1 the results were Dicer inh -0.45.
For COC(=O)CSc1cc(C)nc(NC(C)=O)n1 the results were Dicer inh 0.03.
Screening CCN(CC)c1ccc(NC(=O)CSc2nc(-c3ccco3)cc(C(F)(F)F)n2)cc1 returned Dicer inh 0.18.
CCOC(=O)c1c(S(N)(=O)=O)c(C)n(-c2ccccc2)c1C was read as Dicer inh -0.92.
For Cc1ccc(Nc2nc(-c3ccc(O)c(O)c3)cs2)nc1 the results were Dicer inh 2.1.
Screening Brc1ccc(OCc2nc(-c3ccc(-n4cccc4)cc3)no2)cc1 returned Dicer inh 0.02.
C#CC(CC)(CC)NC(=O)COc1cc(Cl)c(Cl)cc1Cl was read as Dicer inh 0.3.
For O=C(O)c1ncc(C(F)(F)F)cc1Cl the results were Dicer inh 1.2.
For O=C(Nc1cc(Cl)cc(Cl)c1)Nc1ccc(C(F)(F)F)cn1 the results were Dicer inh -2.1.
For CSc1ccccc1NC(=O)c1nn2c(c1Cl)NC(c1ccco1)CC2C(F)(F)F (configuration not stated) the results were Dicer inh 4.4*.
COc1oc(-c2ccc(F)cc2)nc1C(F)(F)F was read as Dicer inh 4.7*.
For Cc1csc(NC(=O)c2ccccc2C(=O)O)c1-c1nc2ccccc2s1 the results were Dicer inh 0.19.
Screening COC(=O)c1sc(C(C)(C)C)cc1NS(=O)(=O)c1ccc(OC)cc1 returned Dicer inh -0.67.
CN(C)/C=C1\CCCc2ccccc2C1=O was read as Dicer inh 3.4*.
COc1cccc(OCc2nc(-c3ccc(OC)c(OC)c3)no2)c1 was read as Dicer inh -1.4.
For CC(C)(C)NC(=O)c1nn2c(c1Cl)NC(c1ccccc1)CC2C(F)(F)F (configuration not stated) the results were Dicer inh -1.9.
Screening Cn1c(=O)c2cc3c(Cl)cc(Cl)cc3nc2c2c(=O)n(-c3ccccc3)c(=O)n(-c3ccccc3)c21 returned Dicer inh -1.1.
c1ccc(-c2nn3c(-c4ccccc4)nnc3c3ccccc23)cc1 was read as Dicer inh 4.5*.
For Fc1ccc(CN2CCN(C3CCCCC3)CC2)cc1 the results were Dicer inh -0.45.
Screening CC(C)(C)C1CCc2oc3ccc(NS(=O)(=O)c4ccc(C(=O)O)cc4)cc3c2C1 (configuration not stated) returned Dicer inh 4.2*.
COc1ccc(OC)c(C(=O)c2ccc(N)cc2)c1 was read as Dicer inh 1.9.
Screening COC(=O)c1c(C)oc2ccc(O)cc12 returned Dicer inh 1.5.
For COc1ccc(C(c2c[nH]c3ccccc23)c2c[nH]c3ccccc23)cc1OC the results were Dicer inh -0.04.
